Measurements taken from PubChem BioAssay (NCI).
The panel holds about 79,000 compounds, 15% with a hit somewhere; the sample as a whole holds those more often. Calls of active or inactive are those of the source. No stated cut-off is given here; in the data, active means growth inhibition above about 70%; inactive means the rest.

Assays:
[1] = NCI Yeast Anticancer Drug Screen. Data for the rad50 strain (AID 155);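 further: 0% = growth of vehicle-only cultures of the same strain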; details: S. cerevisiae rad50 strain growth inhibition; at 50.0 µM; active compounds read high
In short: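 Genetically altered yeast (DNA repair pathway); compound treatment; growth inhibition vs vehicle ctrl.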

[2] = NCI Yeast Anticancer Drug Screen. Data for the mec2-1 strain (AID 157); details: S. cerevisiae mec2-1 strain, at 50.0 µM, active compounds read high
In short: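 Using mec2-1 yeast: add compound, measure growth, express inhibition versus vehicle-treated cultures.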

[3] = NCI Yeast Anticancer Drug Screen. Data for the sgs1 mgt1 strain (AID 161);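 further: 0% = growth of cultures given vehicle only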; details: S. cerevisiae sgs1 mgt1 strain, at 50.0 µM, active compounds read high
In short: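 Yeast cells carrying a defined DNA-repair defect were exposed to test compounds. Growth inhibition was measured relative to vehicle-treated controls.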

[4] = NCI Yeast Anticancer Drug Screen. Data for the cln2 rad14 strain (AID 165);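 further: 0% = growth equal to vehicle treated cultures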; details: S. cerevisiae cln2 rad14 strain, at 50.0 µM, active compounds read high
In short: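 Yeast strain cln2 rad14, bearing defects in cell cycle control and DNA repair, serves as the test system; values reflect growth inhibition compared with vehicle.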

[5] = NCI Yeast Anticancer Drug Screen. Data for the bub3 strain (AID 167); details: S. cerevisiae bub3 mutant strain, at 50.0 µM, active compounds read high
In short: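 Yeast carrying a defined mutation is treated with each compound, and growth is compared with that of vehicle-exposed cells to give inhibition.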

[6] = NCI Yeast Anticancer Drug Screen. Data for the mlh1 rad18 strain (AID 175); details: S. cerevisiae mlh1 rad18 strain growth inhibition; at 50.0 µM; active compounds read high
In short: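 Steps: expose repair-defective yeast to compound; measure growth; express inhibition against vehicle-treated controls.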

Measured: growth inhibition

ONc1cnc2ccccc2n1
inactive: [1] -34.9% | [2] -30.4% | [3] -3.5% | [4] -49.2% | [5] -4.8% | [6] 0.4%

CC(C)(C)Nc1ccc([N+](=O)[O-])cc1[N+](=O)[O-]
inactive: [1] 26.4% | [2] -21.9% | [3] 6.6% | [4] 7.95% | [5] 25.2% | [6] -10.7%

Oc1c(Cl)cc(Cl)cc1C=Nc1cc(C(F)(F)F)ccc1N1CCc2ccccc2C1
inactive: [1] 53.5% | [2] 0.25% | [3] 50% | [4] 14.4% | [5] 42.8% | [6] 39.6%

O=C1NC2(O)C(=O)c3ccccc3C2(O)N1 (configuration not stated)
inactive: [1] -8.65% | [2] -10.2% | [3] -27.9% | [4] 5.8% | [5] -17.3% | [6] 0.55%

Nc1cc2c(O)cc(S(=O)(=O)O)cc2cc1S(=O)(=O)O
inactive: [1] -5.9% | [2] 8.15% | [3] 2.35% | [4] 14.1% | [5] 34.2% | [6] -4.3%

NC(=O)NC(CCl)NC(N)=O
inactive: [1] 6.6% | [2] -5.8% | [3] -2.05% | [4] 13.1% | [5] -3.55% | [6] -12.3%

NC(CCCCNCc1ccccc1O)C(=O)O (configuration not stated)
inactive: [1] 10% | [2] 14.2% | [3] -1.7% | [4] 7.45% | [5] 20.7% | [6] 25.9%

C=C(C)C(C)(C)n1[nH]c(=O)n(-c2ccccc2)c1=O
inactive: [1] 13.2% | [2] -0.05% | [3] -0.3% | [4] -23.1% | [5] -13.4% | [6] 0%

CCCCSc1nc2ccc([N+](=O)[O-])cc2s1
inactive: [1] 40.6% | [2] -4.2% | [3] 37.5% | [4] 2.1% | [5] 4.45% | [6] 12.9%

C[C@H]1CC[C@@H](C(C)(C)O)CC2=C1CC[C@@H]2C
inactive: [1] -0.2% | [2] -44.4% | [3] -13.2% | [4] 0.15% | [5] -10.6% | [6] -26.4%

N#Cc1ccccc1OCCCCOc1ccccc1C#N
inactive: [1] 8.7% | [2] 14% | [3] 15.2% | [4] 14.2% | [5] 18.7% | [6] 16.1%

CCC(=O)Nc1cccc2ccccc12
inactive: [1] 5.1% | [2] -12.7% | [3] -10.9% | [4] -92.4% | [5] -5.95% | [6] -3.1%

O=[N+]([O-])/C(Cl)=C(\NCCO)C(Cl)=C(Cl)Cl
inactive: [1] 15.6% | [2] 19% | [3] 38% | [4] 17.1% | [5] 23.9% | [6] -2.3%

Cc1ccc([N+](=O)[O-])cc1NC(=O)NCCCl
inactive: [1] -11.1% | [2] 4.55% | [3] 5.5% | [4] -1% | [5] -11.1% | [6] -9.05%

c1ccc(CSc2cnnc3ccccc23)cc1
inactive: [1] 3.9% | [2] -10.8% | [3] 6% | [4] -11.1% | [5] 14.1% | [6] 31.9%

CC(C)NC(=O)OCc1nnn2c1CCC2
inactive: [1] -6.9% | [2] 0.05% | [3] -12.5% | [4] -22.7% | [5] -0.05% | [6] -4.05%

CC1=NN(C(=O)CC(=O)NC(=O)CC(=O)Nc2ccccc2F)C(=O)C1N=Nc1ccc([N+](=O)[O-])cc1 (configuration not stated)
inactive: [1] 20.5% | [2] 22.6% | [3] 30% | [4] 16.3% | [5] 12.1% | [6] 8.2%

NNc1nnnc2ccccc12
inactive: [1] 14.2% | [2] 1.1% | [3] -0.8% | [4] -38.2% | [5] -31.1% | [6] 22.2%

COc1cc(C(=O)O)cc(OC(C)=O)c1OC
inactive: [1] 16.6% | [2] 3.9% | [3] 8.3% | [4] 8.65% | [5] 3.4% | [6] 20.7%

CCC[CH2][Ge]([CH2]CCC)([CH2]CCC)[n]1ccc2ccccc21
inactive: [1] 24% | [2] 31.2% | [3] 47% | [4] 20.3% | [5] 45.9% | [6] 44.7%

COC(=O)C(c1ccccc1)C(SCc1ccccc1)c1ccccc1 (configuration not stated)
inactive: [1] 2.85% | [2] 1.15% | [3] -18.9% | [4] 0.95% | [5] -7.15% | [6] 4.7%

CSCCCC(N)=O
inactive: [1] 1.85% | [2] -11.3% | [3] -1.5% | [4] 0.7% | [5] -10.2% | [6] 3.9%

CC(C)(S)CNCCSC(=O)c1ccccc1
inactive: [1] 2.8% | [2] -0.2% | [3] 23.1% | [4] -16.1% | [5] 63.5% | [6] 30.1%

CC1=CC(=C(C#N)C#N)c2ccccc2N1C
inactive: [1] 1.1% | [2] 4.35% | [3] -8.8% | [4] 3.75% | [5] 14.6% | [6] 1.85%

Cc1cccc(N=Nc2ccc(N=Nc3c(O)ccc4ccccc34)cc2C)c1
inactive: [1] -3.5% | [2] 2.85% | [3] 16.4% | [4] 0.65% | [5] 17.3% | [6] 11.2%

CCC(C)C1(C)OC1C(=O)OC (configuration not stated)
inactive: [1] -2.7% | [2] -31.6% | [3] -42.4% | [4] 22.1% | [5] -41% | [6] 4.55%

Cc1ccc(C(CS(=O)(=O)c2ccc(C)cc2)c2ccccc2)cc1 (configuration not stated)
inactive: [1] 0.5% | [2] 6.15% | [3] -7.8% | [4] -20.1% | [5] 1.7% | [6] -19.9%

NC1=NC(=O)C(CC(=O)Nc2ccc([N+](=O)[O-])cc2[N+](=O)[O-])S1 (configuration not stated)
inactive: [1] -15.2% | [2] -30.3% | [3] 2.3% | [4] 3.3% | [5] 2% | [6] -8.55%

CCCCCCCCCCCCCCCC(=O)NCNC(=O)CCCCCCCCCCCCCCC
inactive: [1] -2.15% | [2] -9.75% | [3] -20.4% | [4] -6.55% | [5] 2.65% | [6] -14.2%

CC12CC3C(CC1O2)C3(C)C (configuration not stated)
inactive: [1] -30.2% | [2] -19.6% | [3] -32.8% | [4] 2.5% | [5] 1.35% | [6] -43.2%

O=c1[nH][nH]c(=O)c2c1nc(SCc1ccc(Br)cc1)n2Cc1ccccc1
inactive: [1] 16.9% | [2] 0.3% | [3] -7.95% | [4] 1.85% | [5] -2.35% | [6] 3.8%

Cc1cc2oc(C)c(S(=O)(=O)NC(=O)Nc3ccc(Cl)cc3)c(=O)c2c(=O)o1
inactive: [1] -2.85% | [2] -0.45% | [3] -2.5% | [4] 3.55% | [5] 12.2% | [6] -2.8%

CCC1(N=[N+]=[N-])C(=O)c2ccccc2N(c2ccccc2)C1=O (configuration not stated)
inactive: [1] -13.3% | [2] -13% | [3] -18.9% | [4] 2.75% | [5] -0.95% | [6] -19.4%

CCCCCC(=O)OCCCc1ccccc1
inactive: [1] 28.9% | [2] 2.9% | [3] -0.3% | [4] -12.9% | [5] 19.4% | [6] -6.8%

COc1ccc(/C=C/C(=O)c2ccc(Cl)s2)cc1
inactive: [1] -18.2% | [2] -4.75% | [3] -5.8% | [4] -34.3% | [5] 20.4% | [6] -4.5%

COc1cc(C(=O)O)c(O)c(OC)c1OC
inactive: [1] 0.2% | [2] 0.9% | [3] -8.4% | [4] -36.1% | [5] -13% | [6] 3.4%

CC1CCC(C(=O)O)CC1 (configuration not stated)
inactive: [1] -16.9% | [2] -9% | [3] -2% | [4] 21.8% | [5] -0.85% | [6] -14.2%

CCOC(=O)C1C(c2cc(OC)c(OC)c(OC)c2)c2cc3c(cc2OC1(C)OC)OCO3 (configuration not stated)
inactive: [1] 5.55% | [2] 5.4% | [3] -0.15% | [4] -1.3% | [5] -5.25% | [6] 19.1%

C1=C(N2CCOCC2)/C(=C2\SC(=Nc3ccccc3)C(=Nc3ccccc3)N2c2ccccc2)CC1
inactive: [1] -5.8% | [2] -5.4% | [3] -7.65% | [4] 14.3% | [5] -5.35% | [6] -28.6%

CC(C)c1ccc(OCC2CCCO2)cc1 (configuration not stated)
inactive: [1] 37.4% | [2] 0.95% | [3] 39% | [4] 41.7% | [5] 28.9% | [6] 27.4%

COc1ccc(-c2cc(N3CCN(c4ccccc4)CC3)c(C#N)c(=O)o2)cc1
inactive: [1] 25.1% | [2] 3.3% | [3] 18.5% | [4] 15.8% | [5] -2.1% | [6] 12.1%

NC(N)=N/N=C1/C(=O)N(C2CCCCCC2)C(=O)C1C(=O)NC1CCCCCC1 (configuration not stated)
inactive: [1] 35.8% | [2] 5.3% | [3] 14.9% | [4] 23.9% | [5] 6.4% | [6] 28.1%
